In PubChem BioAssay (NCI):
About 79,000 compounds went through this panel and 15% of them were active in at least one assay; those are over-represented in the sample as a whole. The source made the active and inactive calls. No stated cut-off is given here; in the data, active means growth inhibition above about 70%; inactive means the rest.

assay: NCI Yeast Anticancer Drug Screen. Data for the sgs1 strain (AID 173);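 further: 0% = growth of vehicle-only control cultures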; conditions: S. cerevisiae sgs1 mutant, at 3.7 µM, active compounds read high
Outline: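 Treat defined-mutant yeast with compound; measure growth; calculate inhibition relative to vehicle-treated cells.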

| SMILES | growth inhibition |
| --- | --- |
| C(CCSC1=NCCN1)CSC1=NCCN1 (tested in a mixture with another compound) | 35% (inactive) |
| CCCCCCCCCCC(=O)Cl | 14% (inactive) |
| COC1C=COC2(C)Oc3c(C)c(O)c4c(c3C2=O)/C(=N/C2CCC(O)OC2C)C=C(NC(=O)/C(C)=C\C(=O)C2CC2C(O)C(C)C(O)C(C)C(OC(C)=O)C1C)C4=O (stereo unspecified) | -76% (inactive) |
| S=c1[nH]nc(Nc2ccc(Cl)cc2)s1 | -7% (inactive) |
| O=C1CSC(/C=C/c2ccccc2)N1c1ccc(-c2ccc(-n3c(-c4ccccc4)nc4ccccc4c3=O)cc2)cc1 (stereo unspecified) | -2% (inactive) |
| O=C1C=CC(=O)N1c1ccc2c(c1)Cc1cc(NC(=O)C(F)(F)F)ccc1-2 | 37% (inactive) |
| Oc1ccc2ccccc2c1C(c1ccc(Cl)cc1)c1c(O)ccc2ccccc12 | -39% (inactive) |
| C[CH2][Sn]([CH2]C)([O]C(=O)C(OC(C)=O)c1ccccc1)[O]C(=O)C(OC(C)=O)c1ccccc1 (stereo unspecified) | 4% (inactive) |
| Cc1ccc2ccc(O)cc2c1 | -14% (inactive) |

same assay, conditions: S. cerevisiae sgs1 mutant, at 11.0 µM, active compounds read high

| SMILES | growth inhibition |
| --- | --- |
| Cc1cccc2c(C(O)CBr)cc(-c3ccc(Cl)cc3)nc12 (stereo unspecified) | 98% (active) |
| CC1=C(SCCO)C(=O)c2ccccc2C1=O | 7% (inactive) |
| CC(/C=C/c1ccc2c(c1)OCO2)[N+](=O)[O-] (stereo unspecified) | 99% (active) |
| COC(=O)C1=C(C)NC(C)=C(C(=O)OCCCN2CCC(c3ccccc3)(c3ccccc3)CC2)C1c1cccc([N+](=O)[O-])c1 (stereo unspecified) | 97% (active) |
| O=[N+]([O-])c1cc2no[n+]([O-])c2cc1N1CCCCC1 | 98% (active) |
| COC(=O)c1ccc(NCC2=CC(=O)C=CC2=O)cc1O | 76% (active) |
| CCCCCCCCNC(=O)C1=C(C)NC(C)=C(C(=O)NCCCCCCCC)C1 | -3% (inactive) |
| S=C(Nc1ccc(Cl)c(Cl)c1)SCc1ccc2c(c1)OCO2 | 99% (active) |
| O=S(=O)(CCCl)c1ccccc1Cl | 64% (inactive) |
| Nc1ccccc1CC(O)C(=O)O (stereo unspecified) | 14% (inactive) |
| CN(C)c1ccc(Sc2ccc3nc(N)nc(N)c3c2)cc1 | 24% (inactive) |
| Cc1ccc(S(=O)(=O)Oc2cc(Cl)c(Cl)cc2Cl)cc1 | -18% (inactive) |
| Cc1cc(I)ccc1N | 4% (inactive) |
| CC(Br)C(=O)c1ccc2cc(Br)c3ccccc3c2c1 (stereo unspecified) | 14% (inactive) |
| O=C(Nc1ccccc1)OCCc1ccc(Cl)c(Cl)c1 | 2% (inactive) |
| CC1(Cl)CC(O)C2(CC1Br)C1(C)OC1C1OC1(Br)C2(C)C (stereo unspecified) | -17% (inactive) |
| Cc1cc(O)cc(O)c1N=Nc1ccc([N+](=O)[O-])cc1 | 4% (inactive) |
| CC1=NN(c2cccc(Cl)c2)C(=O)C1 | -11% (inactive) |
| C(CCSC1=NCCN1)CSC1=NCCN1 (tested in a mixture with another compound) | 86% (active) |
| CCCCCCCCCCC(=O)Cl | 15% (inactive) |
| COC1C=COC2(C)Oc3c(C)c(O)c4c(c3C2=O)/C(=N/C2CCC(O)OC2C)C=C(NC(=O)/C(C)=C\C(=O)C2CC2C(O)C(C)C(O)C(C)C(OC(C)=O)C1C)C4=O (stereo unspecified) | 3% (inactive) |
| S=c1[nH]nc(Nc2ccc(Cl)cc2)s1 | 2% (inactive) |
| O=C1CSC(/C=C/c2ccccc2)N1c1ccc(-c2ccc(-n3c(-c4ccccc4)nc4ccccc4c3=O)cc2)cc1 (stereo unspecified) | 0% (inactive) |
| O=C1C=CC(=O)N1c1ccc2c(c1)Cc1cc(NC(=O)C(F)(F)F)ccc1-2 | 63% (inactive) |
| Oc1ccc2ccccc2c1C(c1ccc(Cl)cc1)c1c(O)ccc2ccccc12 | -25% (inactive) |
| C[CH2][Sn]([CH2]C)([O]C(=O)C(OC(C)=O)c1ccccc1)[O]C(=O)C(OC(C)=O)c1ccccc1 (stereo unspecified) | 15% (inactive) |
| Cc1ccc2ccc(O)cc2c1 | -38% (inactive) |
